Here are results for 27 compounds from PubChem BioAssay (Tox21).

Where “and” joins values, the source holds several entries; their conditions need not be identical. Identical values can stand only once. A number with no mark means an inactive call. Results filed as inconclusive are left out. Calls of active or inactive are those of the source. Unless noted, the call rests on the fitted dose curve.
On the % scale 0 is the no-effect control and ±100 the full control effect.

The nature of the first assay: qHTS assay to identify small molecule antagonists of the estrogen related receptor (ERR) signaling pathway from Tox21 library (AID 1224848; active means well fitted inhibition curve with a large enough effect in the repeat runs; further: nearly all actives have a fitted effect of over 50% in size; further: potency means the concentration at half of the fitted maximal effect). The settings on record: ERR reporter cell line, luciferase antagonist mode, 18 h; series mostly up to 92.4 µM. The essentials:
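Luminescent reporter read-out (ONE-Glo) from NTP's ERR cell line after 18 h treatment at 37 C with DMSO-dissolved Tox21 compounds; cells pre-plated 6 h beforehand at 2,000 per well.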
`CC(C)n1nc(-c2cc3cc(O)ccc3[nH]2)c2c(N)ncnc21`: the Potency is 1.06 µM (active).

Consider `CCCCCCCCCCCCCCCC[N+](C)(C)CCN(Cc1ccc(OC)cc1)c1ncccn1`, for which the Potency is 21.1 µM (active).

With `Oc1ccc(Cl)cc1Sc1cc(Cl)ccc1O`, the Potency is 10.8 µM (active) and 11.9 µM (active).

With `Cc1[nH]cnc1C[C@H]1CCc2c(C)c3ccccc3n2C1=O`, the Potency is 26.6 µM (active).

Take `COc1cc(-c2nc(NC(=O)c3cc4cc(C)cc(C)c4n3CC(=O)O)sc2CCC2CCCCC2)c(OC)cc1Cl`: the Potency was 31.5 µM (active).

`CCCC(=O)OC[C@@H](OC(=O)CCC)[C@@H](OC(=O)CCC)[C@H](Cn1c2nc(=O)[nH]c(=O)c-2nc2cc(C)c(C)cc21)OC(=O)CCC`: the Potency was 29.8 µM (active).

For the compound `Cc1cc(=O)oc2cc(N(C)C)ccc12`, the Potency result is “inactive”.

Regarding `CCOC(=O)c1nc(C(Cl)(Cl)Cl)n(-c2ccc(Cl)cc2Cl)n1`, the Potency is 61.1 µM (active).

On to `CCCCc1oc2ccc(NS(C)(=O)=O)cc2c1C(=O)c1ccc(OCCCN(CCCC)CCCC)cc1`, for which the Potency is 16.8 µM (active).

Regarding `Clc1ccccc1C(c1ccccc1)(c1ccccc1)n1ccnc1`, the Potency is 3.86 µM (active) and 11.9 µM (active).

Regarding `OCCN1CCN(CC/C=C2/c3ccccc3Sc3ccc(C(F)(F)F)cc32)CC1`, the Potency is 29.8 µM (active).

Take `CC[C@@]1(O)C(=O)OCc2c1cc1n(c2=O)Cc2cc3c(CN(C)C)c(O)ccc3nc2-1`: the Potency is 1.19 µM (active).

`COc1ccc(CN2CCN(C(c3ccc(F)cc3)c3ccc(F)cc3)CC2)c(OC)c1OC`: the Potency is 13.3 µM (active).

As to `OCCN(CCO)c1nc(N2CCCCC2)c2nc(N(CCO)CCO)nc(N3CCCCC3)c2n1`, the Potency is 13.3 µM (active).

Regarding `ON=C1CCCC1`, the Potency is 39.9 µM (active).

In the case of `C[C@@H](NCCCc1cccc(C(F)(F)F)c1)c1cccc2ccccc12`, the Potency is 26.6 µM (active).

In the case of `Nc1ccc2cc(S(=O)(=O)O)cc(O)c2c1N=Nc1ccccc1C(F)(F)F`, the Potency entry was “inactive”.

Consider `CS(=O)(=O)CCNCc1ccc(-c2ccc3ncnc(Nc4ccc(OCc5cccc(F)c5)c(Cl)c4)c3c2)o1`, for which the Potency is 9.44 µM (active).

As for `CCCCCCCCCCCCc1ccc(O)cc1`, the Potency is 54.5 µM (active).

In the case of `O=C(Oc1cccc2cccnc12)c1ccccc1`, the Potency is 0.133 µM (active).

A short description of another assay: qHTS assay to identify small molecule agonists of the estrogen related receptor (ERR) signaling pathway from Tox21 library (AID 1224849). Further: nearly all actives have a fitted effect of over 15% in size. The settings on record: ERR reporter cell line, ONE-Glo luciferase, 18 h; at 92.4 µM (top of the series) unless noted. An outline of the steps:
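ERR reporter cells (NTP line) pre-incubated 6 hours at 37 C, then exposed to compounds for 18 hours at 37 C. ONE-Glo luciferase luminescence was read after 30 minutes at room temperature.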
As for `C[n+]1ccn(Cc2ccccc2)c1`, the activity change, positive = activation is -31.8%.

Consider `CC(C)n1nc(-c2cc3cc(O)ccc3[nH]2)c2c(N)ncnc21`, for which the activity change, positive = activation was -55.4% [at 42.5 µM].

`CCCCCCCCCCCCCCCC[N+](C)(C)CCN(Cc1ccc(OC)cc1)c1ncccn1`: the activity change, positive = activation was -53.6% [at 42.5 µM].

As for `CNc1ccc(O)cc1`, the activity change, positive = activation was -69.6%.

`CCCCN1C(=O)[C@@H]([C@H](O)C2CCCCC2)NC(=O)C12CCN(Cc1ccc(Oc3ccc(C(=O)O)cc3)cc1)CC2`: the activity change, positive = activation is -19.3%.

Turning to `Cc1[nH]cnc1C[C@H]1CCc2c(C)c3ccccc3n2C1=O`, the activity change, positive = activation was -63.7%.

Take `COc1cc(-c2nc(NC(=O)c3cc4cc(C)cc(C)c4n3CC(=O)O)sc2CCC2CCCCC2)c(OC)cc1Cl`: the activity change, positive = activation is -61.8%.

Take `CCCC(=O)OC[C@@H](OC(=O)CCC)[C@@H](OC(=O)CCC)[C@H](Cn1c2nc(=O)[nH]c(=O)c-2nc2cc(C)c(C)cc21)OC(=O)CCC`: the activity change, positive = activation was -44.5% [at 42.5 µM].

Consider `CCOC(=O)c1nc(C(Cl)(Cl)Cl)n(-c2ccc(Cl)cc2Cl)n1`, for which the activity change, positive = activation is -43.4%.

`CCCCc1oc2ccc(NS(C)(=O)=O)cc2c1C(=O)c1ccc(OCCCN(CCCC)CCCC)cc1`: the activity change, positive = activation is -64.5% [at 42.5 µM].

In the case of `OCCN1CCN(CC/C=C2/c3ccccc3Sc3ccc(C(F)(F)F)cc32)CC1`, the activity change, positive = activation was -67.6% [at 42.5 µM].

Consider `CC[C@@]1(O)C(=O)OCc2c1cc1n(c2=O)Cc2cc3c(CN(C)C)c(O)ccc3nc2-1`, for which the activity change, positive = activation is -50.2% [at 42.5 µM].

As to `COc1ccc(CN2CCN(C(c3ccc(F)cc3)c3ccc(F)cc3)CC2)c(OC)c1OC`, the activity change, positive = activation is -66.6% [at 42.5 µM].

As for `Nc1ccccc1O`, the activity change, positive = activation is -27.3%.

Consider `OCCN(CCO)c1nc(N2CCCCC2)c2nc(N(CCO)CCO)nc(N3CCCCC3)c2n1`, for which the activity change, positive = activation is -56% [at 42.5 µM].

Take `CC(C)(C)C1CCC(CC2=C(O)c3ccccc3C(=O)C2=O)CC1` (centres undefined): the activity change, positive = activation was -24.7% [at 42.5 µM].

For `CN1CCC(Nc2ncc3ncnc(Nc4ccc(F)c(Cl)c4)c3n2)CC1`, the activity change, positive = activation is -30.3% [at 42.5 µM].

Turning to `ON=C1CCCC1`, the activity change, positive = activation was -71.1%.

In the case of `C[C@@H](NCCCc1cccc(C(F)(F)F)c1)c1cccc2ccccc12`, the activity change, positive = activation was -58.9% [at 42.5 µM].

For the compound `Nc1ccc2cc(S(=O)(=O)O)cc(O)c2c1N=Nc1ccccc1C(F)(F)F`, the activity change, positive = activation was 0.11%.

Consider `CS(=O)(=O)CCNCc1ccc(-c2ccc3ncnc(Nc4ccc(OCc5cccc(F)c5)c(Cl)c4)c3c2)o1`, for which the activity change, positive = activation was -48.5% [at 42.5 µM].

`CCN(CCC#N)c1ccc(N=Nc2c(Cl)cc([N+](=O)[O-])cc2Cl)cc1`: the activity change, positive = activation is -27%.

On to `CCCCCCCCCCCCc1ccc(O)cc1`, for which the activity change, positive = activation is -63.6%.

As for `O=C(Oc1cccc2cccnc12)c1ccccc1`, the activity change, positive = activation was -60.1% [at 42.5 µM].
